From PubChem BioAssay
A number with no mark means an inactive call. For some assays here: Entries with a potency or affinity are not part of this list. The source made the active and inactive calls. Unless noted, the rule behind the calls is not given here.

Tests used:
[1] = antimalarial activity against Dd2 strain (AID 2302;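 active = growth inhibition above 50% at the single 2 µM test dose, taken to imply half-maximal potency below 2 µM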;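 note: 0% = DMSO untreated growth and 100% = chloroquine plus artemisinin killed control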); conditions: P. falciparum Dd2 in RBCs, LDH growth readout, 72 h; at 2 µM; hits give high values
[2] = HepG2 cytotoxicity, primary screen, cytotoxicity control for P. falciparum antimalarial project, cell-based, ATP luminescence (AID 2303;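 active = inhibition above 50%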;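 note: 0% = DMSO wells and 100% = digitonin-killed cells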); conditions: HepG2 viability, 24-48 h, at 10 µM, hits give high values
[3] = target: L-lactate dehydrogenase (Plasmodium falciparum (isolate CDC / Honduras)) (UniProt Q27743); assay: PfLDH activity inhibition – cell lysate, 3D7 strain, counter-screen for P. falciparum growth inhibition project (AID 2304);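 note: 0% = vehicle and 100% = reference inhibitor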; conditions: P. falciparum 3D7 crude extract, LDH APAD/NBT absorbance; at 2 µM; hits give high values
L-lactate dehydrogenase (Plasmodium falciparum (isolate CDC / Honduras)), sequence (Q27743 whole entry, looked up): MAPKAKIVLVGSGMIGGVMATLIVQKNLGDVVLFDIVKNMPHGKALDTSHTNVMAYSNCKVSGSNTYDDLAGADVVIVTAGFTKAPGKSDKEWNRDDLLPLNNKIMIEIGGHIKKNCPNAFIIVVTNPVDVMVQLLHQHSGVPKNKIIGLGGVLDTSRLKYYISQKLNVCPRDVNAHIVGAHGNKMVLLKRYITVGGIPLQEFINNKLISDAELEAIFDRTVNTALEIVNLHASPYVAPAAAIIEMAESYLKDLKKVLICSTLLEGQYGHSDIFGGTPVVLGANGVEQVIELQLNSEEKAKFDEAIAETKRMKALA

[4] = inhibition of 3D7 malaria parasite growth – strain 3D7 (AID 2306);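 note: 0% = DMSO wells and 100% = chloroquine plus artemisinin control wells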; conditions: P. falciparum 3D7 erythrocytic growth, LDH absorbance, 72 h; at 2 µM; hits give high values
[5] = target: Calcium-dependent protein kinase 1 (Plasmodium falciparum (isolate 3D7)) (UniProt P62344); assay: PfCDPK1 kinase inhibitors, biochemical, TCAMS library (AID 1159585; cut-off not given, nearly all actives have IC50 up to about 0.98 µM;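 note: inhibitors leave more ATP so luminescence rises with inhibition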); conditions: recombinant PfCDPK1, Kinase-Glo ATP depletion luminescence
Calcium-dependent protein kinase 1 (Plasmodium falciparum (isolate 3D7)), sequence (P62344 whole entry, looked up): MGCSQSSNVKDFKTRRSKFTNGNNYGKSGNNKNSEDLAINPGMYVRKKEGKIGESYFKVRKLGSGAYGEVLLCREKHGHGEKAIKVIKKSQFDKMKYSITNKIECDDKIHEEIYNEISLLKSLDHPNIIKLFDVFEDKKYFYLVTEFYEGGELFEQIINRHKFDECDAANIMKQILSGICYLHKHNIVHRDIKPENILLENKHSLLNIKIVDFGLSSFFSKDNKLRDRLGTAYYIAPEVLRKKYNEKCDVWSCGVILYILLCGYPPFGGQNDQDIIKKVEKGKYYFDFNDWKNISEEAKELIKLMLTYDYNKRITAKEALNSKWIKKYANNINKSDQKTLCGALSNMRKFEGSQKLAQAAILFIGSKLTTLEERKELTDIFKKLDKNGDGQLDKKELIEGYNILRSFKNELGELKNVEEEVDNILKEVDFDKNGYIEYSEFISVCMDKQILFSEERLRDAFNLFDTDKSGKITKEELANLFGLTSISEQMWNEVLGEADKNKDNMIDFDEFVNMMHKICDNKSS

[6] = target: Plasmodium falciparum protein kinase 6 (PK6, PF3D7_1337100) (UniProt Q8IDW1); assay: PfPK6 kinase inhibitors, biochemical, TCAMS library (AID 1159586); conditions: recombinant PfPK6, Kinase-Glo ATP depletion luminescence
Plasmodium falciparum protein kinase 6 (PK6, PF3D7_1337100), sequence (Q8IDW1 1-305): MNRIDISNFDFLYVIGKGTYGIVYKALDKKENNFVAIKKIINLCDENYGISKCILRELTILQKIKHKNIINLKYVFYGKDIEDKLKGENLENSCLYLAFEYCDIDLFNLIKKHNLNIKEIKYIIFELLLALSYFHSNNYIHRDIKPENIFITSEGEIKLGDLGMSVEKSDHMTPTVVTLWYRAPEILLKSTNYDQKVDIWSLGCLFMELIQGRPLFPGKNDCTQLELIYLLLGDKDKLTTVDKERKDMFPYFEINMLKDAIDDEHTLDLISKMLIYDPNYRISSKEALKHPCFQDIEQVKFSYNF

[7] = target: Protein kinase 7 (PK7), Plasmodium falciparum 3D7 (PF3D7_0213400) (UniProt Q7YTF7); assay: inhibition of Plasmodium PK7 catalytic activity – biochemical, TCAMS antimalarial set, Kinase-Glo luminescence (AID 1159587); conditions: recombinant PfPK7, Kinase-Glo ATP depletion luminescence
Protein kinase 7 (PK7), Plasmodium falciparum 3D7 (PF3D7_0213400), sequence (Q7YTF7 1-343): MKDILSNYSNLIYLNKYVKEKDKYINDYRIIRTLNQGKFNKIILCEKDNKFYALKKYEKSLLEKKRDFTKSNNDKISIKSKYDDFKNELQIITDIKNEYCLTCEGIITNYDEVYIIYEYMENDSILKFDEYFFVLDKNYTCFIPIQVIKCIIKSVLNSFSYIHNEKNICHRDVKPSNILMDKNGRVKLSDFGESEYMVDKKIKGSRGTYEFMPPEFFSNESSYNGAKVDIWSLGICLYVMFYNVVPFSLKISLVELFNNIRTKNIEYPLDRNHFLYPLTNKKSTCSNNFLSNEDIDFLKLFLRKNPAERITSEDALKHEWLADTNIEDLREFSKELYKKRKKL

[8] = target: Calcium-dependent protein kinase 4 (Plasmodium falciparum (isolate 3D7)) (UniProt Q8IBS5); assay: PfCDPK4 kinase inhibitors, biochemical, TCAMS library (AID 1159588; cut-off not given, nearly all actives have IC50 up to about 0.91 µM); conditions: recombinant PfCDPK4, Kinase-Glo ATP depletion luminescence
Calcium-dependent protein kinase 4 (Plasmodium falciparum (isolate 3D7)), sequence (Q8IBS5 whole entry, looked up): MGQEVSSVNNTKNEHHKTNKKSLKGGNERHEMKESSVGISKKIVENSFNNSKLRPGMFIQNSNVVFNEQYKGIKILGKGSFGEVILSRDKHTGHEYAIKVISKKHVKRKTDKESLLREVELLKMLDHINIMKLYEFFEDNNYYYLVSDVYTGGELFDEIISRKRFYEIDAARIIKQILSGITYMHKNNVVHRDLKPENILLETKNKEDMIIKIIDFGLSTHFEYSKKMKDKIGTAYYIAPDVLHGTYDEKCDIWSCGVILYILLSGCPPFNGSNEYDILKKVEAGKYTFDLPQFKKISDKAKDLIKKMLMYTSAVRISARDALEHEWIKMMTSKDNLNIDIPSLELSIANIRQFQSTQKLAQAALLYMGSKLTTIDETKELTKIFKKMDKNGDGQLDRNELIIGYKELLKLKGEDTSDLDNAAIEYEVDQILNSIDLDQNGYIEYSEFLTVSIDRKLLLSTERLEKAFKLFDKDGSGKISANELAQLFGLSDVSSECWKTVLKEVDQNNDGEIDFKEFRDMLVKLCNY

| Compound | growth inhibition [1] | inhibition [2] | inhibition [3] [%] | growth inhibition [4] | outcome [5] | outcome [6] | outcome [7] | outcome [8] |
| --- | --- | --- | --- | --- | --- | --- | --- | --- |
| CC(C)(C)CC(C)(C)c1ccc(O)c(CNC2CCCCC2)c1 | 99% (active) | 92% (active) | 4 | 98% (active) | inactive | inactive | inactive | inactive |
| O=C(Nc1cccc(-c2csc(-c3nc4ccccc4[nH]3)c2)c1)c1ccncc1 | 61% (active) | 64% (active) | -1 | 101% (active) | inactive | inactive | inactive | inactive |
| CN(C)CCOc1cc(NC(=O)/C=C/c2cccc3ccccc23)ccc1I | 7% | 55% (active) | 0 | 98% (active) | inactive | inactive | inactive | inactive |
| CN(Cc1ccc(C#N)cc1)C1CCN(c2cc(NC(=O)c3ccc(F)cc3)ccn2)CC1 | 10% | 24% | -5 | 86% (active) | inactive | inactive | inactive | inactive |
| CC(C)N1CCN(C(=O)c2ccc(CNCCCN3CCN(c4cccc(Cl)c4Cl)CC3)s2)CC1 | 44% | 51% (active) | -3 | 102% (active) | inactive | inactive | inactive | inactive |
| CNC(=O)NC1=NC(C)(C)N(OCCCOc2cc(Cl)c(Cl)cc2Cl)C(N)=N1 | 2% | 7% | -3 | 97% (active) | inactive | inactive | inactive | inactive |
| O=C(/C=C/c1ccccc1Cl)Nc1ccc(Br)c(OCCN2CCCCC2)c1 | 25% | 11% | -4 | 99% (active) | inactive | inactive | inactive | inactive |
| COc1cccc(C(=O)NCc2cccs2)c1Oc1ccccc1 | 4% | -6% | -4 | 98% (active) | inactive | inactive | inactive | inactive |
| CC(C)C[C@H](NC(=O)c1ccc(F)cc1)C(=O)N[C@H](/C=N/NC(=O)c1ccccc1)CCc1ccccc1 | 61% (active) | 1% | -2 | 92% (active) | inactive | inactive | inactive | inactive |
| CC(Nc1ccc2c(c1)OCCO2)C(=O)Nc1cc(C(F)(F)F)ccc1N1CCOCC1 (stereo not given) | 70% (active) | -6% | 1 | 98% (active) | inactive | inactive | inactive | inactive |
| O=C(Nc1ccc(OC2CCN(Cc3ccsc3)C2)c(Cl)c1)c1ccc(F)cc1 (stereo not given) | 73% (active) | -3% | -8 | 89% (active) | inactive | inactive | inactive | inactive |
| Cc1cc(N(C)C)nc(Nc2ccc(NC(=O)Nc3ccccc3)cc2)n1 | 100% (active) | 10% | -2 | 101% (active) | inactive | inactive | inactive | inactive |
| CNC(=O)c1cnc(Nc2ccc3[nH]c(=O)[nH]c3c2)nc1Nc1cccc(OC(C)C)c1 | 94% (active) | 18% | -8 | 89% (active) | inactive | inactive | inactive | inactive |
| COc1ccc(CN(C)CC(O)COc2ccc(NC(=O)c3cccc4c(=O)c5cccc(OC)c5[nH]c34)cc2)cc1OC (stereo not given) | 65% (active) | 72% (active) | -3 | 93% (active) | inactive | inactive | inactive | inactive |
| O=C(Cc1cn(-c2ccccc2)nc1-c1ccc(Cl)cc1)Nc1nccs1 | 8% | 9% | 1 | 88% (active) | inactive | inactive | inactive | inactive |
| Cn1ccc2c3c(N)nc(N)nc3ccc21 | 17% | 59% (active) | 6 | 91% (active) | inactive | inactive | inactive | inactive |
| O=C(NCCc1ccccc1)N(Cc1cccc(-c2ccc(CNC3CCCC3)cc2)c1)C1CCN(Cc2ccccc2)CC1 | 84% (active) | 36% | 0 | 98% (active) | inactive | inactive | inactive | inactive |
| Cc1cccc2[nH]c(-c3cccc(-c4cccc(CN5CCCC5CN)c4)c3)nc12 (stereo not given) | 72% (active) | 15% | 6 | 101% (active) | inactive | inactive | inactive | inactive |
| O=C(NCc1ccccc1)NC(CCCN1CCC(Oc2cccc(Cl)c2)CC1)c1ccc(Cl)c(Cl)c1 (stereo not given) | 57% (active) | 15% | 4 | 81% (active) | inactive | inactive | inactive | inactive |
| COc1cc(C2=NN(S(=O)(=O)c3c(Cl)cc(Cl)cc3Cl)CCCC2)ccc1Cl | 97% (active) | 3% | -1 | 98% (active) | inactive | inactive | inactive | inactive |

| Compound | growth inhibition [1] | inhibition [2] | inhibition [3] [%] | growth inhibition [4] | outcome [5] | outcome [6] | outcome [7] | outcome [8] |
| --- | --- | --- | --- | --- | --- | --- | --- | --- |
| COc1cc(NC(=O)c2cc([N+](=O)[O-])ccc2NC(=O)CNC2CCCCC2C)cc(OC)c1 (stereo not given) | 78% (active) | -2% | 3 | 87% (active) | inactive | inactive | inactive | inactive |
| O=C(Nc1ccc2c(c1)CCC2)c1cccc(CN2CCCN(Cc3cccc(O)c3)CC2)c1 | 20% | 10% | 0 | 91% (active) | inactive | inactive | inactive | inactive |
| CN1CCN(CCCN(Cc2ccc(-c3cccc(CNCc4ccc5c(c4)OCO5)c3)cc2)C(=O)Nc2ccccc2)CC1 | 87% (active) | 51% (active) | -7 | 101% (active) | inactive | inactive | inactive | inactive |
| Cn1cncc1C(=O)NC1CCN(c2ccnc(Nc3ccc(F)cc3)n2)C1 (stereo not given) | 83% (active) | 2% | -7 | 97% (active) | inactive | inactive | inactive | inactive |
| CN1CCN(c2ccc3nc(-c4ccc(Cc5cc(Cl)ccc5OCc5ccccc5)o4)[nH]c3c2)CC1 | 79% (active) | 27% | 2 | 102% (active) | inactive | inactive | inactive | inactive |
| c1cc(C2=N[C@H]3CCCC[C@@H]3N2)ccc1OCCCCCOc1ccc(C2=N[C@@H]3CCCC[C@H]3N2)cc1 | 23% | 80% (active) | -5 | 101% (active) | inactive | inactive | inactive | inactive |
| FC(F)(F)c1ccc2nc(-c3ccc(-c4cccc(CNCc5cnn(-c6ccccc6)n5)c4)cc3)[nH]c2c1 | 83% (active) | 19% | -1 | 99% (active) | inactive | inactive | inactive | inactive |
| Cc1ccc(S(=O)(=O)N(C)c2ccccc2C(=O)Nc2ccccc2Oc2ccccc2)cc1 | 90% (active) | 5% | 3 | 98% (active) | inactive | inactive | inactive | inactive |
| CSc1nnc2n(Cc3ccccc3)c(=O)c3c(n12)-c1ccccc1CC31CCCCC1 | -6% | 0% | 1 | 93% (active) | inactive | inactive | inactive | inactive |
| Cc1cccnc1Nc1nc(-c2ccccn2)cs1 | 99% (active) | 60% (active) | -1 | 96% (active) | inactive | inactive | inactive | inactive |
| CCCCCCC(C)c1cc(O)c2c(c1)OC(C)(C)C=C2c1ccncc1 (stereo not given) | 29% | -7% | 0 | 98% (active) | inactive | inactive | inactive | inactive |
| CS(=O)(=O)n1c(CN2CCN(c3ncc(C(F)(F)F)cc3Cl)CC2)nc2ccccc21 | 59% (active) | -2% | -4 | 83% (active) | inactive | inactive | inactive | inactive |
| C=CCN1C(=O)CN(S(=O)(=O)c2ccc(-n3nc(C)cc3C)cc2)C1=S | -2% | 5% | 1 | 93% (active) | inactive | inactive | inactive | inactive |
| O=C(/C=C/c1cccc(C(F)(F)F)c1)NCCCCCN1CCN(C(=O)Nc2ccc(Cl)c(Cl)c2)CC1 | -1% | 29% | 4 | 89% (active) | inactive | inactive | inactive | inactive |
| CCOc1ccc2c(NN=Cc3cc(OC)c(OC)cc3OC)cc(C)nc2c1 | 97% (active) | 24% | 4 | 101% (active) | inactive | inactive | inactive | inactive |
| O=C(Nc1cc(F)cc(-c2cccnc2)c1)c1ccc2c(=O)n(Cc3ccccc3)cnc2c1 | 11% | 7% | 2 | 98% (active) | inactive | inactive | inactive | inactive |
| Cc1c(Cn2nc(Cl)c(N3CCNCC3)cc2=O)cccc1NC(=O)Nc1ccc(-c2ccccc2)cc1 | 29% | 96% (active) | 2 | 80% (active) | inactive | inactive | inactive | inactive |
| Cc1cc(NCCc2cccc(F)c2)nc(/N=C(\N)Nc2cccc(C(F)(F)F)c2)n1 | 99% (active) | 42% | -1 | 102% (active) | inactive | inactive | inactive | inactive |
| CCOC(=O)CCCc1cc(NC2CCN(C)CC2)nc(Nc2ccc(C)cc2)n1 | 12% | 35% | -2 | 90% (active) | inactive | inactive | inactive | inactive |
| CC(C)n1cc2c(ccc3nc(N)nc(N)c32)n1 | -2% | 65% (active) | 1 | 92% (active) | inactive | inactive | inactive | inactive |
